According to PubChem BioAssay (NCATS):
Several values for one entry are separate records, joined by “and”; a condition that tells them apart may be missing. Equal entries are not always repeated. Activity calls are given as the source filed them. Calls follow the shape of the dose curve; as a rule, active = well fitted activation curve with a large enough effect; inconclusive = small, poorly fitted or top-dose-only effect; inactive = no such curve, though single readings can be large or run the other way.

These compounds were tested against Cytochrome P450 3A4 (Homo sapiens) (UniProt P08684) (assay: qHTS Assay for Activators of Cytochrome P450 3A4 (AID 885; also: nearly all actives have a fitted effect of over 65% in size)). Settings: recombinant CYP3A4, Luciferin-PPXE luminescence, 60 min; series mostly up to 57.1 µM; activity change, positive = activation: at the top concentration.
Chain of Cytochrome P450 3A4 (Homo sapiens) (P08684 whole entry, looked up): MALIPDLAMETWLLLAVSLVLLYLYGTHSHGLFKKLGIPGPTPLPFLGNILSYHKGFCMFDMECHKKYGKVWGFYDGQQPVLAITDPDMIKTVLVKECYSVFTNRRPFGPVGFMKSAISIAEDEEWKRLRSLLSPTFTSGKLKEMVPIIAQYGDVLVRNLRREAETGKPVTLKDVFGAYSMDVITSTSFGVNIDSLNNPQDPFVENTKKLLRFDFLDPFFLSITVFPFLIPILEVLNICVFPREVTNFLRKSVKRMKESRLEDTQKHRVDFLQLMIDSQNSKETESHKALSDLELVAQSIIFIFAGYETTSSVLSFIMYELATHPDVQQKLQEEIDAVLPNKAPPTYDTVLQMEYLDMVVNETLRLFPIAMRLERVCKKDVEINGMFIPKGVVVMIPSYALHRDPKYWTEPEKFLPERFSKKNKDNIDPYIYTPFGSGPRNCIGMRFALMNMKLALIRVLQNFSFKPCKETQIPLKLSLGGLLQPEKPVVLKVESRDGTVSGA
Outline: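 Steps: enzyme/substrate mix dispensed; compound added, 10 min RT; NADPH regeneration solution added, 60 min RT; luciferin detection buffer stops reaction; 20 min later luminescence measured.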

Row | Structure (SMILES) | activity change, positive = activation
1 | CC(C)=CCC/C(C)=C/CO/N=C1/C[C@@H](O)[C@@H](O)[C@@H]2[C@@H]3C(=O)N(C4CCCCC4)C(=O)[C@H]3CC[C@H]12 | -36.4% [at 11.4 µM] (inactive)
2 | COC(=O)[C@@H]1C[C@@H]2CC[C@@H](O)C[C@@H]2N1Cc1ccc(C)s1 | -55.4% (inactive)
3 | C[C@@H]1OC2C3=C(C(=O)[C@H]4O[C@@H]4[C@H]3O)[C@@H]1[C@H]1[C@H](C)OC=C3[C@H](O)[C@H]4O[C@H]4/C(=N\OCc4ccccc4)[C@@]321 | -58.8% [at 11.4 µM] (inactive)
4 | CC(C)=CCC/C(C)=C/CO/N=C1/C[C@@H](O)[C@@H](O)[C@@H]2[C@H]3C(=O)N(c4ccc(F)cc4F)C(=O)[C@@H]3CC[C@@H]12 | -30.2% [at 11.4 µM] (inactive)
5 | CCc1cc2c(nc1CC)CCN(CC/C(C)=N/OC[C@@H](C)[C@H](OCc1ccccc1)C(C)C)C2 | -34.8% [at 11.4 µM] (inactive)
6 | COC(=O)c1ccc(C23CC4(C2)[C@H](CN(C)[C@@H]4c2ccccc2)C3c2ccc(Cl)nc2)cc1 (stereo not given in full) | -50% (inactive)
7 | COc1ccc(COC(=O)N/N=C2/C[C@@H](O)[C@@H](O)[C@@H]3[C@H]4C(=O)N(c5ccc(F)cc5F)C(=O)[C@@H]4CC[C@H]23)cc1 | -51.6% [at 11.4 µM] (inactive)
8 | CCC1=C2CC[C@H]3C(=O)N(c4ccccc4)C(=O)[C@H]3[C@H]2[C@@]2(C)C(=O)N(CC(=O)OC)C(=O)N2C1=O | -54.5% (inactive)
9 | CO[C@@H]1COC(=O)C/C=C\[C@@H](C)[C@@H]2C=C[C@H](O)[C@@H](COC(=O)CCC[C@H]1C)O2 | -44.8% [at 11.4 µM] (inactive)
10 | CN1C[C@@H]2C(c3ccc(Cl)nc3)C3(c4ccc(C#N)cc4)CC2(C3)[C@H]1c1ccccc1 (stereo not given in full) | -44.9% (inactive)
11 | CO[C@H]1COC(=O)[C@H](C)COC(=O)C/C=C\[C@@H](C)[C@H](OC)COC(=O)C/C=C\[C@@H]1C | -51.9% [at 11.4 µM] (inactive)
12 | COC(=O)[C@@H]1C[C@@H]2CC[C@@H](O)C[C@@H]2N1Cc1ccc(N2CCOCC2)cc1 | -34.3% (inactive)
13 | Clc1ccc(C2[C@H]3CN(Cc4ccc(-c5ccccc5)cc4)[C@H](c4ccccc4)C34CC2(c2cccnc2)C4)cn1 (stereo not given in full) | -52% (inactive)
14 | C[C@H](O/N=C1/[C@H]2O[C@@H]2[C@@H](O)[C@H]2[C@H]1CCn1c(=O)n(-c3ccccc3)c(=O)n12)c1cn([C@H](CO)Cc2ccccc2)nn1 | -48.5% [at 11.4 µM] (inactive) and -48.2% [at 11.4 µM] (inactive)
15 | CC(C)=CCC/C(C)=C/CO/N=C1/C[C@@H](O)[C@@H](O)[C@@H]2[C@@H]3C(=O)N(Cc4ccccc4)C(=O)[C@H]3CC[C@H]12 | -49.8% [at 11.4 µM] (inactive)
